Results filed as inconclusive are left out. Active and inactive are the calls of the source. Unless noted, the call rests on the fitted dose curve; in most records, active means well fitted curve in the direction sought with a large enough effect in the repeat runs; inconclusive means weak or mixed curves; inactive means no such curve, though single readings can be large; an effect the other way counts as inactive or inconclusive.
Tests used:
[1] = qHTS assay to identify small molecule agonists of the peroxisome proliferator-activated receptor delta (PPARd) signaling pathway - cell viability counter screen (AID 743211); further: nearly all actives have a fitted effect of over 55% in size
Procedure, shortened: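 Luminescent ATP viability assay (CellTiter-Glo, 30 min RT) in UAS-bla HEK293H cells carrying the PPAR delta reporter construct, 3000 cells/well, after a 17 h compound treatment at 37 C.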

[2] = molecular target: Peroxisome proliferator-activated receptor delta (Homo sapiens) (UniProt Q03181); assay: qHTS assay to identify small molecule agonists of the peroxisome proliferator-activated receptor delta (PPARd) signaling pathway (AID 743212; calls by dose curve)
Sequence of Peroxisome proliferator-activated receptor delta (Homo sapiens) (Q03181 whole entry, looked up): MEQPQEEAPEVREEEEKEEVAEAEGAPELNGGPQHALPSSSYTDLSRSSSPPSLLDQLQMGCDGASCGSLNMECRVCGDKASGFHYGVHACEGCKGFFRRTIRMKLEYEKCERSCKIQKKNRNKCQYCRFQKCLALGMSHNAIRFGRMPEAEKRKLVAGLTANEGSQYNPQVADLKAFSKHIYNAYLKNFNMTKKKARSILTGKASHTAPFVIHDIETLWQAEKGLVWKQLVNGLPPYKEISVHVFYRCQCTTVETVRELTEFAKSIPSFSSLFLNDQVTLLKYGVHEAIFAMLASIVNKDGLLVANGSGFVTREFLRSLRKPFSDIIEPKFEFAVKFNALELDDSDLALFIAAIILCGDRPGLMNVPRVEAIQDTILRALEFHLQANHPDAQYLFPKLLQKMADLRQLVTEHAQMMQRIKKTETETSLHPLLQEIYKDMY
Procedure, shortened: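 GeneBLAzer PPARd UAS-bla HEK293H cells (beta-lactamase reporter under UAS control), plated and rested 5 h at 37 C, then exposed to compounds in DMSO at 37 C; LiveBLAzer B/G FRET substrate added, 2 h room temperature, fluorescence read.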

[3] = qHTS assay to identify small molecule antagonists of the peroxisome proliferator-activated receptor delta (PPARd) signaling pathway - cell viability counter screen (AID 743213); further: nearly all actives have a fitted effect of over 50% in size
Procedure, shortened: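 Agonist-stimulated (L165041, 300 nM final) HEK293H PPARd UAS-bla cells are exposed to compounds for 17 h at 37 C, and ATP-based luminescence (CellTiter-Glo) from the same wells reports cytotoxicity.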

[4] = molecular target: Peroxisome proliferator-activated receptor delta (Homo sapiens) (UniProt Q03181); assay: qHTS assay to identify small molecule antagonists of the peroxisome proliferator-activated receptor delta (PPARd) signaling pathway (AID 743215; active means well fitted inhibition curve with a large enough effect in the signal ratio in the repeat runs, not every such curve was filed as active; the % refers to the signal ratio; further: series mostly up to about 62 µM)
Procedure, shortened: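 Antagonist-mode beta-lactamase reporter screen: HEK293H cells with UAS-bla under PPARd control, stimulated by 300 nM L165041 (final) alongside test compound for 17 h at 37 C, then FRET fluorescence after 2 h substrate incubation.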

[5] = qHTS assay to identify small molecule agonists of the farnesoid-X-receptor (FXR) signaling pathway - cell viability counter screen (AID 743218); further: nearly all actives have a fitted effect of over 45% in size
Procedure, shortened: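 In GeneBLAzer FXR-UAS-bla HEK 293T cells, compounds act for 16 h at 37 C. Cell viability is then scored in the reporter wells by CellTiter-Glo, 30 min at RT, luminescence.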

[6] = qHTS assay to identify small molecule antagonists of the farnesoid-X-receptor (FXR) signaling pathway - cell viability counter screen (AID 743221; active means well fitted cell-killing curve with a large enough effect in the repeat runs, not every such curve was filed as active; further: nearly all actives have a fitted effect of over 50% in size)
Procedure, shortened: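 In GeneBLAzer FXR-UAS-bla HEK 293T cells stimulated with 50 uM chenodeoxycholic acid (final), compounds acted for 16 h at 37 C. Viability was assessed afterwards by CellTiter-Glo luminescence.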

[7] = molecular target: Vitamin D3 receptor (Homo sapiens) (UniProt P11473); assay: qHTS assay to identify small molecule agonists of the vitamin D receptor (VDR) signaling pathway (AID 743222; calls by dose curve)
Sequence of Vitamin D3 receptor (Homo sapiens) (P11473 whole entry, looked up): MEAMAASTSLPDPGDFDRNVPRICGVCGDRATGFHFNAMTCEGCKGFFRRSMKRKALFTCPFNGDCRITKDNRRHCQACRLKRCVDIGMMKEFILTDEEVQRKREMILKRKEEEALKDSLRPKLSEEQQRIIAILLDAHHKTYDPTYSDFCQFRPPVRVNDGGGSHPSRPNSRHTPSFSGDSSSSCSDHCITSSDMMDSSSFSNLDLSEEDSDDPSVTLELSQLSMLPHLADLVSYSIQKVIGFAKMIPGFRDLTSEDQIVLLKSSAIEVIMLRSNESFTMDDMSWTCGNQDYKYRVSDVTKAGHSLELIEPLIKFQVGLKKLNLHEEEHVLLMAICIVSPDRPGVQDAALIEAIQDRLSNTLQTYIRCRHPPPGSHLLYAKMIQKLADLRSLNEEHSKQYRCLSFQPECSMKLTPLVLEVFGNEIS
Procedure, shortened: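 Agonist activity measured in VDR-bla reporter cells. Exposure 16 h, 37C, 5% CO2; detection by B/G FRET substrate, 2 h RT.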

[8] = molecular target: Vitamin D3 receptor (Homo sapiens) (UniProt P11473); assay: qHTS assay to identify small molecule antagonists of the vitamin D receptor (VDR) signaling pathway (AID 743223; active means well fitted inhibition curve with a large enough effect in the signal ratio in the repeat runs, not every such curve was filed as active; the % refers to the signal ratio)
Procedure, shortened: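 Agonist 1alpha,25-dihydroxyvitamin D3 (3 nM in well) was added with each compound to VDR-bla cells preincubated 4 h. Cells stood 16 h at 37C, then FRET substrate 2 h at room temperature; fluorescence intensity recorded.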

[9] = molecular target: Bile acid receptor (Homo sapiens) (UniProt Q96RI1); assay: qHTS assay to identify small molecule antagonists of the farnesoid-X-receptor (FXR) signaling pathway (AID 743217; active means well fitted inhibition curve with a large enough effect in the signal ratio in the repeat runs, not every such curve was filed as active; the % refers to the signal ratio)
Sequence of Bile acid receptor (Homo sapiens) (Q96RI1 whole entry, looked up): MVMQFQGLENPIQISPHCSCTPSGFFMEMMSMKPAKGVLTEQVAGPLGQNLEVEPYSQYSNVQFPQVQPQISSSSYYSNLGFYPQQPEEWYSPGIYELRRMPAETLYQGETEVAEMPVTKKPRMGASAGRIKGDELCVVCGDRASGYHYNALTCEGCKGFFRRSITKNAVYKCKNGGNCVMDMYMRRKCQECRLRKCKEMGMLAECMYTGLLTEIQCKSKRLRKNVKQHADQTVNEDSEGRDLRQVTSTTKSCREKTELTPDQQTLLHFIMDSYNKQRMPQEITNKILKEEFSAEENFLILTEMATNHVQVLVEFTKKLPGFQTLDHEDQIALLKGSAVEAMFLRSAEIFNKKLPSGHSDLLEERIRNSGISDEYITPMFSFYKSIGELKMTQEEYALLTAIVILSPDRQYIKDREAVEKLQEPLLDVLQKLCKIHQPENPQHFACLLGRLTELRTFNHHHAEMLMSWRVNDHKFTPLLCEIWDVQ
Procedure, shortened: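 Beta-lactamase reporter under UAS control in HEK 293T cells; compound exposure 16 h at 37 °C in the presence of chenodeoxycholic acid (50 uM final); signal from B/G FRET substrate after 2 h at room temperature.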

[10] = molecular target: Bile acid receptor (Homo sapiens) (UniProt Q96RI1); assay: qHTS assay to identify small molecule agonists of the farnesoid-X-receptor (FXR) signaling pathway (AID 743220; active means well fitted activation curve with a large enough effect in the signal ratio in the repeat runs, not every such curve was filed as active; the % refers to the signal ratio)
Procedure, shortened: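 Beta-lactamase reporter under UAS control in GeneBLAzer FXR HEK 293T cells (5000/well) measured with LiveBLAzer FRET substrate after 2 h at room temperature. Compound exposure lasted 16 h at 37C.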

Measured: outcome

COC(=O)/C=C\C(=O)O
inactive: [1] | [2] | [3] | [4] | [5] | [6]

ONc1ccccc1
inactive: [1] | [2] | [3] | [4] | [5] | [6] | [7] | [8]

CO[Si](CCCn1c(=O)n(CCC[Si](OC)(OC)OC)c(=O)n(CCC[Si](OC)(OC)OC)c1=O)(OC)OC
inactive: [1] | [2] | [3] | [4] | [5] | [6] | [7] | [8]

CC(=O)CC(=O)OC(C)(C)C
inactive: [1] | [2] | [3] | [4] | [5] | [6] | [7] | [8]

CCCCCC(C)O (stereo not given)
inactive: [1] | [2] | [3] | [4] | [5] | [6] | [7] | [8]

CC(=O)OC1CCCCC1C(C)(C)C (stereo not given)
inactive: [1] | [2] | [3] | [4] | [5] | [6] | [7] | [8]

CC1CCc2c(N3CCC(O)CC3)c(F)cc3c(=O)c(C(=O)O)cn1c23 (stereo not given)
inactive: [1] | [2] | [3] | [4] | [5] | [6] | [8]

c1ccc2c(CC3=NCCN3)cccc2c1
inactive: [1] | [2] | [3] | [4] | [5] | [6]

O=C(CCCCC(=O)Nc1c(I)cc(I)c(C(=O)O)c1I)Nc1c(I)cc(I)c(C(=O)O)c1I
inactive: [1] | [2] | [3] | [4] | [5] | [6] | [7]

CCOC(CN1CCN(CC(C)C(=O)c2ccccc2)CC1)c1ccccc1 (stereo not given)
inactive: [1] | [2] | [3] | [4] | [5] | [6]

CC(N)CCCC(C)(C)O (stereo not given)
inactive: [1] | [2] | [3] | [4] | [5] | [6] | [7] | [8]

CCOC(=O)CC1(C)OCC(C)O1 (stereo not given)
inactive: [1] | [2] | [3] | [4] | [5] | [6]

O=[N+]([O-])c1c(Cl)cc(Cl)cc1Cl
inactive: [1] | [2] | [3] | [4] | [5] | [6] | [7] | [8]

CC(C)CCOC(=O)c1ccccc1
inactive: [1] | [2] | [3] | [4] | [5] | [6] | [7] | [8]

OC[C@@H](O)C(O)[C@@H](O)CO (stereo not given in full)
inactive: [1] | [2] | [3] | [4] | [5] | [7]

CCCC(=O)OCCC(C)CCC=C(C)C (stereo not given)
inactive: [1] | [2] | [3] | [4] | [5] | [6]

O=C1CCC(=O)N1Cl
inactive: [1] | [2] | [3] | [4] | [5] | [6] | [7] | [8]

COc1cc2c(cc1OC)CN(C(=O)[C@H](C)N[C@@H](CCc1ccccc1)C(=O)O)[C@H](C(=O)O)C2
inactive: [1] | [2] | [3] | [4] | [6]

CC1=C(C(=O)O)N2C(=O)[C@@H](NC(=O)[C@H](N)C3=CCC=CC3)[C@H]2SC1
inactive: [1] | [2] | [3] | [4] | [6] | [7]

C=CC/C=C/C
inactive: [1] | [2] | [3] | [9] | [5] | [6]

N#Cc1ccccc1O
inactive: [1] | [2] | [4] | [9] | [5] | [10] | [6] | [7] | [8]

CNCCS(=O)(=O)O
inactive: [1] | [2] | [3] | [4] | [6] | [7]

CC1c2ccccc2CN1NC(=O)c1ccc(Cl)c(S(N)(=O)=O)c1 (stereo not given)
inactive: [1] | [2] | [3] | [9] | [5] | [10] | [6] | [7] | [8]

c1ccc2cnccc2c1
inactive: [1] | [2] | [3] | [5] | [6] | [7]

CC1(C)CC(OC(=O)CCCCCCCCC(=O)OC2CC(C)(C)NC(C)(C)C2)CC(C)(C)N1
inactive: [1] | [2] | [3] | [5] | [6] | [7] | [8]

CCCCCc1cccc(=O)o1
inactive: [1] | [2] | [4] | [9] | [5] | [10] | [6] | [7]

CCN1CCCC1CN (stereo not given)
inactive: [1] | [2] | [3] | [4] | [6] | [7] | [8]

CN1CCOC(c2ccccc2)c2ccccc2C1 (stereo not given)
inactive: [1] | [2] | [4] | [9] | [5] | [6]

CCCCOC(=O)[C@H](C)O
inactive: [1] | [2] | [4] | [9] | [5] | [6] | [7] | [8]

COc1ccc2c(c1)c1c3n2CCN(C)C3=NCC1
inactive: [1] | [2] | [3] | [5] | [6] | [7] | [8]

CCOc1ccccc1OCC1CNCCO1 (stereo not given)
inactive: [1] | [2] | [3] | [5] | [6] | [7] | [8]

C[C@@H](O)C(=O)O
inactive: [1] | [2] | [3] | [9] | [6] | [7]
